# In PubChem BioAssay AID504834 (National Center for Advancing Translational Sciences (NCATS), 2011):
# About 22,000 (6.9%) of roughly 320,000 compounds were called active. Another 27% or so got no clear call; they are omitted. Calls come from the whole dose curve; as a rule, active = well fitted inhibition curve with a large enough effect; inconclusive = small, poorly fitted or top-dose-only effect, or another doubt; inactive = no such curve, though single readings can be large or run the other way. What follows is part of a selection rich in actives, with near analogues and random picks from the rest.
# Experiment: Primary qHTS for delayed death inhibitors of the malarial parasite plastid, 96 hour incubation
# Settings: P. falciparum luciferase reporter growth; series mostly up to 28.7 µM; activity change, negative = inhibition: at the top concentration
# Method in brief: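 P. falciparum expressing integrated firefly luciferase grown in erythrocytes (2% hematocrit, 0.05% parasitemia final) with compounds for 96 hours at 37 C, 5% CO2. Growth inhibition read as loss of luminescence after adding luciferase detection reagent.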
# % is set by controls: 0 for no effect and ±100 for the full control effect; potency is the fitted concentration of half-maximal effect.
Compound,"activity change, negative = inhibition",Potency
Cc1ccc(C(=O)NCCNC(=O)c2cnccn2)cc1,0.273% (inactive),
COc1ccccc1CNC(=O)COn1nnc2ccc(S(=O)(=O)N3CCOCC3)cc21,-2.01% (inactive),
O=C(c1cccc2ccccc12)N1CCN(c2ccccc2F)CC1,-12.8% (inactive),
CC(C)NC(=O)NNc1c(Cl)cncc1Cl,23% (inactive),
CCOC(=O)CNc1nc(Cl)nc(Nc2ccc(OC)cc2OC)n1,0.58% (inactive),
COc1cc(OC)cc(-c2c(-c3ccc(F)cc3)c3cc(-c4ccc5cc[nH]c5c4)ccc3n2C)c1,,5.22 µM (active)
CC(NC(=O)C(C)(C)C)C(c1cccs1)N1CCN(Cc2ccccc2)CC1 (stereo unspecified),-2.32% (inactive),
CCCn1c(N)c(C(=O)CSc2nc3ccccc3c(=O)n2-c2ccc(OC)cc2)c(=O)[nH]c1=O,76.7% (inactive),
CC(=O)c1cccc(NC(=O)C2CCCN(S(=O)(=O)c3cccc4nonc34)C2)c1 (stereo unspecified),5.63% (inactive),
CCc1cccc(NC(=O)CCC(=O)O)c1,33.6% (inactive),
O=S(=O)(NCc1cccnc1)c1ccc(Br)s1,-3.44% (inactive),
O=C(Nc1nnc(-c2ccco2)o1)c1ccc(S(=O)(=O)N2CCOCC2)cc1,1.01% (inactive),
O=C(NCCN1CCOC1=O)C1CCC(=O)N(CCc2ccc(Cl)cc2)C1 (stereo unspecified),-21.2% (inactive),
CC(=O)Nc1ccc(S(=O)(=O)NC2Cc3ccccc3C2)cc1,3.82% (inactive),
C=CCNc1scc(-c2ccccc2)[n+]1CC=C,4.04% (inactive),
CN(CC(=O)NCC(c1ccccc1)N1CCCC1)S(=O)(=O)c1ccc(Cl)cc1 (stereo unspecified),,8.28 µM (active)
O=C(CNS(=O)(=O)c1ccc2ccccc2c1)Nc1ccc(F)c(F)c1F,12.1% (inactive),
CCn1c(=N)c(C(=O)NCCCOC)cc2c(=O)n3cccc(C)c3nc21,0% (inactive),
COCCNC(=O)c1ccc(Cn2c(SCC(=O)NCC3CCCO3)nc3ccc(Br)cc3c2=O)cc1 (stereo unspecified),-0.164% (inactive),
CC(=O)Nc1ccc(NC(=S)NC(=O)/C=C/c2ccccc2)cc1,8.73% (inactive),
CCc1nccn1S(=O)(=O)c1cccc([N+](=O)[O-])c1,1.85% (inactive),
O=C1c2ccccc2C(=O)N1c1cccc2ccccc12,10.7% (inactive),
COc1cc(CNCc2ccc(OC)c3ccccc23)cc(OC)c1OC,-15.6% (inactive),
Cc1ccc(S(=O)(=O)N(CC(=O)N2CCc3ccccc3C2)c2cccc(Cl)c2)cc1,,8.28 µM (active)
CCC1CCCCN1C(=O)CSc1nc(C)cc(C)n1 (stereo unspecified),-20.6% (inactive),
CC(=O)N(CCCN(C)C)c1nc2ccc(C)cc2s1,9.36% (inactive),

Compound,"activity change, negative = inhibition",Potency
CN(c1cccc(NC(=O)Nc2ccc(Cl)cc2)c1)S(C)(=O)=O,0% (inactive),
CCOc1ccc(S(=O)(=O)NCc2ccc3c(c2)OCO3)cc1C,11.5% (inactive),
CCS(=O)(=O)Nc1cc(C(=O)OC)ccc1C(=O)OC,,10.4 µM (active)
Cc1ccc(Nc2nc(N3CCOCC3)nc(N3CCOCC3)n2)cc1Cl,-16.3% (inactive),
CCC(C)Sc1nc(C)nc2c1c(=O)n(C)c(=O)n2C (stereo unspecified),,10.4 µM (active)
Nc1nnnn1/N=C/c1cc([N+](=O)[O-])ccc1O,-13.5% (inactive),
O=C(NCCc1c[nH]c2ccccc12)c1cccc(Br)c1,38.4% (inactive),
COc1cccc(N(CC(=O)NC2CCCCCC2)S(=O)(=O)c2ccccc2)c1,,13.1 µM (active)
COCc1c(C(=O)N/N=C(\C)c2ccncc2)nnn1-c1nonc1N,-3.74% (inactive),
O=C(Nc1ccc(-c2cscn2)cc1)C1CCCN(Cc2ccc(CO)o2)C1 (stereo unspecified),6.28% (inactive),
O=C(c1cc(COc2cccc(C(F)(F)F)c2)on1)N1CCSCC1,-9.38% (inactive),
Cc1ccc(C)c2[nH]c(=O)c(CN(Cc3cccnc3)C(=S)NCc3ccco3)cc12,,3.7 µM (active)
COc1ccc(C(=O)Nc2ccc3c(c2)OCO3)cc1OC,155% (inactive),
Nc1nnnn1/N=C/c1cccs1,,1.85 µM (active)
CCOc1ccccc1C1CC(c2cccc(NS(C)(=O)=O)c2)=NN1C(=O)c1ccccc1 (stereo unspecified),,13.1 µM (active)
CC(C)Nc1ccc(-n2nc3ccccc3[n+]2[O-])cc1,-11.5% (inactive),
COc1ccc(CNS(=O)(=O)c2ccc(NC(=O)N3CCCCC3)cc2)cc1,-9.06% (inactive),
Fc1ccc2c(c1)C(c1cccnc1)=NNC(c1cccs1)=N2,,7.38 µM (active)
C/C(=N\NC(N)=S)c1ccncc1,17.4% (inactive),
Cc1nnc(Sc2nc3c(c(=O)[nH]c(=O)n3C)n2Cc2ccccc2)s1,-11.4% (inactive),
COc1ccc(C2=NN(C(=O)CSc3nnnn3C)C(c3ccco3)C2)cc1 (stereo unspecified),12.9% (inactive),
CCCCC(=O)Nc1c2c(nn1-c1ccc([N+](=O)[O-])cc1)CS(=O)(=O)C2,14.9% (inactive),
CSCCC(NC(=O)c1ccccc1)C(=O)N1CCN(Cc2ccc(Cl)cc2)CC1 (stereo unspecified),,1.65 µM (active)
C=CCC1(CC=C)CCCN1C(=O)CC1C(=O)NCCN1Cc1ccccc1OC (stereo unspecified),,10.4 µM (active)
CCC(C(=O)OC)n1cnc2c(oc3ccccc32)c1=O (stereo unspecified),-14.6% (inactive),
Cn1c(CC(=O)Nc2ccc(F)cc2)nnc1SCC(=O)NC1CCCCC1,-8.17% (inactive),

Compound,"activity change, negative = inhibition",Potency
Cc1cc(C(F)F)nn1CC(=O)NC1CCCCCC1,-19.5% (inactive),
Cc1cnc(NC(=O)CSc2c(Cl)cccc2Cl)s1,,10.4 µM (active)
O=C1/C(=C/c2ccc3c(c2)OCO3)Oc2cc(OCC(=O)N3CC(O)C[C@H]3C(=O)O)ccc21 (stereo partly specified),13.5% (inactive),
O=C(Nc1nnc(S(=O)(=O)N2CCOCC2)s1)c1cccc(Br)c1,-0.931% (inactive),
Cc1ccc2[nH]c3c(=O)n(Cc4ccccn4)cnc3c2c1,-4.35% (inactive),
COc1ccc(S(=O)(=O)N2CCOCC2)cc1NC(=O)Cc1coc2cc(C)ccc12,-11.9% (inactive),
CC(Sc1nn(-c2ccc(Cl)cc2)c(=S)s1)C(=O)NCC1CCCO1 (stereo unspecified),4.28% (inactive),
COc1ccc(N2CCN(S(=O)(=O)c3ccc4c(c3)NC(=O)C(C)C(=O)N4)CC2)cc1 (stereo unspecified),10.7% (inactive),
COc1ccccc1NC(=O)COC(=O)Cc1ccc(S(=O)(=O)N2CCCCC2)s1,-13.1% (inactive),
CC1(C)Cc2cccc(OCC(=O)N3CCN(c4ccc([N+](=O)[O-])cc4)CC3)c2O1,,5.22 µM (active)
COc1ccc(-n2ncc3c2CC(C)(C)CC3NC(=O)CCc2c(C)nn(C)c2C)cc1 (stereo unspecified),,10.4 µM (active)
CCOC(=O)N1CCC(c2cc(=O)n(-c3ccccc3)[nH]2)CC1,0.756% (inactive),
CCC1(CC)Cc2ccccc2-c2nc(CCl)[nH]c(=O)c21,75.3% (inactive),
COc1cccc(Nc2nnc(SCC(=O)N3CC(C)OC(C)C3)s2)c1 (stereo unspecified),34.9% (inactive),
CCCn1c(N)c(N(CCOC)C(=O)C2CCCC2)c(=O)[nH]c1=O,-14.2% (inactive),
CCCOC(=O)C1=C(C)NC2=C(C(=O)C(C(=O)OC)C(C)C2)C1c1ccc(N(C)C)cc1 (stereo unspecified),13.8% (inactive),
COc1cc(OC)c(S(=O)(=O)Nc2ccccc2C(=O)O)cc1S(=O)(=O)Nc1ccccc1C(=O)O,-13.4% (inactive),
CCC(C)N(C)C1CCN(C(=S)Nc2ccc(OC)cc2)CC1 (stereo unspecified),-7.01% (inactive),
CN(CC(=O)NCCN1CCOCC1)S(=O)(=O)c1ccc(F)cc1,20.1% (inactive),
CCOC(=O)N1CCN(Cc2nc3cc(NC(=O)CC)ccc3n2CC)CC1,-12.6% (inactive),
O=C(C1CCCO1)N1CCN(S(=O)(=O)c2ccc(Br)cc2)CC1 (stereo unspecified),37% (inactive),
O=c1c2ccccc2nnn1CSc1nnnn1-c1ccccc1,46% (inactive),
O=C(CSc1nc2ccccc2[nH]1)c1cccs1,5.77% (inactive),
c1ccc2c(c1)CSc1sccc1C2=C1CCNCC1,,10.4 µM (active)
COC(=O)[C@H](Cc1ccccc1)NC(=O)Nc1ccc(OC)cc1,26.2% (inactive),
CCOC(=O)CN(Cc1ccc(OC)c(OC)c1)S(=O)(=O)c1ccc(OC)cc1,,9.28 µM (active)

Compound,"activity change, negative = inhibition",Potency
COc1ccc(NC(=O)CSc2nc3ccccc3c(=O)n2C)cc1,,1.85 µM (active)
O=C(O)C(NS(=O)(=O)c1cccc2nsnc12)c1ccccc1 (stereo unspecified),19.4% (inactive),
COc1ccc(CCNc2nc3ccc(C)cc3n3cnnc23)cc1OC,20.1% (inactive),
CC(C)(CNCC(O)c1ccccc1)N1CCOCC1 (stereo unspecified),,5.86 µM (active)
O=C(COc1ccccc1)Nc1ccc(N2CCN(C(=O)c3cccs3)CC2)cc1,9.01% (inactive),
O=C(COC(=O)c1ncc(Cl)c(Cl)c1Cl)NCc1cccs1,26% (inactive),
O=C(NC1CC1)c1cccc(Br)c1,-3.65% (inactive),
CSc1ccc(C(=O)C2CCCN(C(=O)c3ccc(C)nc3)C2)cc1 (stereo unspecified),-19.8% (inactive),
CCN(CC)CCCN=C(N)N,45.7% (inactive),
CC(Oc1ccc(Br)cc1)C(=O)NC1CCCCCC1 (stereo unspecified),52.7% (inactive),
CC1CCN(S(=O)(=O)c2ccc(NC(=O)C3CC(=O)N(c4ccccc4)C3)cc2)CC1 (stereo unspecified),4.87% (inactive),
CCC(=C/c1sc2ccc3ccccc3c2[n+]1C)/C=C1\Sc2ccc3ccccc3c2N1C,,9.28 µM (active)
CCCCNC(=O)CCn1nc(-c2ccc(Cl)cc2)ccc1=O,-4.67% (inactive),
COc1ccc(C(=O)NC(=S)N2CCNC(=O)C2CC(=O)OC(C)C)cc1 (stereo unspecified),4.17% (inactive),
C[C@@H](NC(=O)[C@@H]1Cc2ccccc2CN1)C(=O)NC1CCCC1,-9.37% (inactive),
CCOc1ccc(C(CC(=O)O)NC(=O)C23CC4CC(CC(C4)C2)C3)cc1OC (stereo unspecified),21.1% (inactive),
Cc1nc(C(=O)N2CCCC(C(=O)c3ccc(Cl)cc3)C2)cs1 (stereo unspecified),7.81% (inactive),
CC(/C=C/c1ccco1)=N/NC(=O)C1COc2ccccc2O1 (stereo unspecified),-5.91% (inactive),
CCOC(=O)c1ccc(S(=O)(=O)N(CCO)Cc2cc3cc(OC)c(OC)cc3[nH]c2=O)cc1,-9.56% (inactive),
COC(=O)COc1ccc(S(=O)(=O)N2CCOCC2)cc1,9.23% (inactive),
Cc1ccc(S(=O)(=O)n2cccc2CO)cc1,73.9% (inactive),
O=C(Nc1ccc(S(=O)(=O)Nc2ncccn2)cc1)C12CC3CC(CC(C3)C1)C2,45.4% (inactive),
Cc1cc(C(=O)Nc2nnc(C3CC3)s2)c(C)s1,249% (inactive),
